Results published in PubChem BioAssay (EPA / NIEHS).
The source made the active and inactive calls. How the source made its calls: active means hit-call score of the fitted dose curve at least 0.9, where 1 is the maximum; inactive means score below 0.9.

How the values were obtained:
Conditions in all cases: mRNA level, 48 h; actives raise or lower the signal
[1] = read-out: Forkhead box O3 (FOXO3), FOXO3 (gene 2309); assay: LTEA_HepaRG_FOXO3: Life Technologies and Expression Analysis (LTEA) Assay for Forkhead box O3 (FOXO3) using HepaRG (AID 2283459)
Method in brief: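 qRT-PCR readout of FOXO3 transcript, normalized to three housekeeping genes (ACTB, GAPDH, POLR2A); gain or loss fitted against 0.5% DMSO vehicle. HepaRG cells, 48 h chemical exposure, 8-point half-log series, top 100 uM.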

[2] = read-out: ABC Transporter (ABCB1), ABCB1 (gene 5243); assay: LTEA_HepaRG_ABCB1: Life Technologies and Expression Analysis (LTEA) Assay for ABC Transporter (ABCB1) using HepaRG (AID 2283460)
Method in brief: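 HepaRG, 48 h exposure, 8-pt half-log series from 100 uM, 0.5% DMSO vehicle, duplicates. Readout: ABCB1 transcript by Fluidigm TaqMan qRT-PCR, housekeeping-normalized; bidirectional curve fit vs DMSO baseline.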

[3] = read-out: growth arrest and DNA damage 45 (GADD45B), GADD45B (gene 4616); assay: LTEA_HepaRG_GADD45B: Life Technologies and Expression Analysis (LTEA) Assay for growth arrest and DNA damage 45 (GADD45B) using HepaRG (AID 2283461)
Method in brief: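 Transcript level quantified by Fluidigm TaqMan qRT-PCR with three housekeeping genes for normalization, analyzed for up- or down-regulation against 0.5% DMSO. HepaRG cultures dosed 48 h at eight half-log concentrations up to 100 uM, duplicates.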

[4] = read-out: ABC Transporter (ABCC3), ABCC3 (gene 8714); assay: LTEA_HepaRG_ABCC3: Life Technologies and Expression Analysis (LTEA) Assay for ABC Transporter (ABCC3) using HepaRG (AID 2283462)
Method in brief: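 Transcript level by TaqMan qRT-PCR, normalised to three housekeeping genes, fitted in both directions relative to vehicle. Chemicals tested in duplicate at eight half-log concentrations up to 100 uM for 48 h on HepaRG cells (0.5% DMSO).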

[5] = read-out: ABC Transporter (ABCB11), ABCB11 (gene 8647); assay: LTEA_HepaRG_ABCB11: Life Technologies and Expression Analysis (LTEA) Assay for ABC Transporter (ABCB11) using HepaRG (AID 2283463)
Method in brief: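 HepaRG, 48 h exposure, 8-pt half-log CRC top 100 uM, 0.5% DMSO vehicle, duplicates. Readout: TaqMan qRT-PCR of ABCB11 mRNA, housekeeping-normalized (ACTB/GAPDH/POLR2A). Bidirectional fit vs DMSO baseline.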

[6] = read-out: ABC Transporter (ABCC2), ABCC2 (gene 1244); assay: LTEA_HepaRG_ABCC2: Life Technologies and Expression Analysis (LTEA) Assay for ABC Transporter (ABCC2) using HepaRG (AID 2283464)
Method in brief: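 Endpoint is ABCC2 transcript level from qRT-PCR, normalized to three housekeeping genes and fitted bidirectionally relative to DMSO. Human HepaRG cells received test chemical for 48 h at up to 100 uM (8 points, half-log steps, 0.5% DMSO), duplicate wells.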

[7] = read-out: Broad substrate specificity ATP-binding cassette transporter ABCG2 (Homo sapiens) (UniProt Q9UNQ0); assay: LTEA_HepaRG_ABCG2: Life Technologies and Expression Analysis (LTEA) Assay for ABC Transporter (ABCG2) using HepaRG (AID 2283465)
Method in brief: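 HepaRG, 48 h exposure, 8-pt half-log series from 100 uM, 0.5% DMSO vehicle, duplicates. Readout: ABCG2 transcript by qRT-PCR (Fluidigm array), housekeeping-normalized; bidirectional curve fit relative to DMSO baseline.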

[8] = read-out: ATP-citrate lyase (ACLY), ACLY (gene 47); assay: LTEA_HepaRG_ACLY: Life Technologies and Expression Analysis (LTEA) Assay for ATP-citrate lyase (ACLY) using HepaRG (AID 2283466)
Method in brief: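 qRT-PCR readout of ACLY transcript after 48 h chemical treatment of HepaRG cells; expression normalized to three housekeeping genes. Eight-point half-log series, highest 100 uM, 0.5% DMSO vehicle. Gain or loss fitted against DMSO baseline.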

[9] = read-out: Peroxisomal acyl-coenzyme A oxidase 1 (ACOX1) gene, ACOX1 (gene 51); assay: LTEA_HepaRG_ACOX1: Life Technologies and Expression Analysis (LTEA) Assay for Peroxisomal acyl-coenzyme A oxidase 1 (ACOX1) gene using HepaRG (AID 2283467)
Method in brief: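 HepaRG, 48 h chemical exposure, 8-pt half-log series from 100 uM top, 0.5% DMSO vehicle, duplicates. Readout: ACOX1 mRNA by Fluidigm qRT-PCR, housekeeping-normalized; bidirectional fit vs DMSO baseline.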

[10] = read-out: Alkaline Phosphatase, Placental (ALPP) gene, ALPP (gene 250); assay: LTEA_HepaRG_ALPP: Life Technologies and Expression Analysis (LTEA) Assay for Alkaline Phosphatase, Placental (ALPP) gene using HepaRG (AID 2283468);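 on AC50: differentiated human HepaRG liver cells in serum-free induction medium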
Method in brief: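 ALPP transcript level, measured by qRT-PCR and normalized to three housekeeping genes (ACTB, GAPDH, POLR2A), after 48 h dosing of differentiated HepaRG in serum-free induction medium. Top concentration 100 uM with half-log dilutions (8 points, 0.5% DMSO, duplicates); bidirectional fitting relative to DMSO.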

[11] = read-out: Bcl-2 (BAD) gene, BAD (gene 572); assay: LTEA_HepaRG_BAD: Life Technologies and Expression Analysis (LTEA) Assay for Bcl-2 (BAD) gene using HepaRG (AID 2283469)
Method in brief: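 HepaRG, 48 h exposure, 8-pt half-log curve from 100 uM in 0.5% DMSO, duplicates. Readout: TaqMan qRT-PCR for BAD mRNA, housekeeping-normalised (ACTB/GAPDH/POLR2A); gain or loss fitted against DMSO baseline.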

[12] = read-out: Bcl-2 (BAX) gene, BAX (gene 581); assay: LTEA_HepaRG_BAX: Life Technologies and Expression Analysis (LTEA) Assay for Bcl-2 (BAX) gene using HepaRG (AID 2283470)
Method in brief: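 qRT-PCR read-out of BAX mRNA, normalized to three housekeeping genes, after 48 h chemical exposure of human HepaRG cells in serum-free induction medium; eight-point half-log series, top 100 uM, 0.5% DMSO vehicle; bidirectional fit versus DMSO.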

[13] = read-out: Alpha-fetoprotein (AFP) gene, AFP (gene 174); assay: LTEA_HepaRG_AFP: Life Technologies and Expression Analysis (LTEA) Assay for Alpha-fetoprotein (AFP) gene using HepaRG (AID 2283472)
Method in brief: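 qRT-PCR (Fluidigm TaqMan) readout of AFP transcript, normalized to three housekeeping genes, fitted bidirectionally against 0.5% DMSO baseline. HepaRG cells received chemicals for 48 h in serum-free induction medium, top concentration 100 uM, half-log steps.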

[14] = read-out: BCL2L11 (gene 10018); assay: LTEA_HepaRG_BCL2L11: Life Technologies and Expression Analysis (LTEA) Assay for Bcl-2 (BCL2L11) gene using HepaRG (AID 2283473)
Method in brief: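 BCL2L11 transcript levels are measured by Fluidigm qRT-PCR, normalized to three housekeeping genes. HepaRG cultures were plated 48 h, then treated 48 h with test chemical (top 100 uM, half-log, 0.5% DMSO vehicle); curves were fitted bidirectionally against DMSO.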

[15] = read-out: Apolipoprotein A-V (APOA5) gene, APOA5 (gene 116519); assay: LTEA_HepaRG_APOA5: Life Technologies and Expression Analysis (LTEA) Assay for Apolipoprotein A-V (APOA5) gene using HepaRG (AID 2283474)
Method in brief: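 APOA5 transcript levels were quantified by qRT-PCR, normalized to three housekeeping genes, after 48 h chemical treatment of HepaRG cells (8 points, 100 uM maximum, half-log steps, 0.5% DMSO). Curves fitted in both directions against vehicle.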

[16] = read-out: Apoptosis regulator Bcl-2 (Homo sapiens) (UniProt P10415); assay: LTEA_HepaRG_BCL2: Life Technologies and Expression Analysis (LTEA) Assay for Bcl-2 gene using HepaRG (AID 2283475)
Method in brief: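 qRT-PCR read-out (Fluidigm TaqMan) of BCL2 transcript, normalised to three housekeeping genes, after 48 h chemical exposure of HepaRG cells; 8-point half-log series, top 100 uM, 0.5% DMSO vehicle. Gain or loss of signal fitted relative to DMSO baseline.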

[17] = read-out: Bcl-2 (BID) gene, BID (gene 637); assay: LTEA_HepaRG_BID: Life Technologies and Expression Analysis (LTEA) Assay for Bcl-2 (BID) gene using HepaRG (AID 2283476)
Method in brief: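 HepaRG, 48 h exposure, 8-pt half-log series, top 100 uM, 0.5% DMSO vehicle, duplicates. Readout: BID mRNA by TaqMan qRT-PCR; housekeeping-normalized; bidirectional curve fit vs DMSO baseline.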

[18] = read-out: Caspase-3 (Homo sapiens) (UniProt P42574); assay: LTEA_HepaRG_CASP3: Life Technologies and Expression Analysis (LTEA) Assay for cysteine-aspartic acid protease (CASP3) using HepaRG (AID 2283477)
Method in brief: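 Expression of CASP3 was quantified by TaqMan qRT-PCR against three housekeeping genes (ACTB, GAPDH, POLR2A), bidirectionally versus 0.5% DMSO. HepaRG cultures received compounds in duplicate, top 100 uM with half-log steps, for 48 h in serum-free induction medium.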

[19] = read-out: Cytochrome P450 (CYP24A1), CYP24A1 (gene 1591); assay: LTEA_HepaRG_CYP24A1: Life Technologies and Expression Analysis (LTEA) Assay for Cytochrome P450 (CYP24A1) using HepaRG (AID 2283478)
Method in brief: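 mRNA of CYP24A1 quantified by TaqMan qRT-PCR (ACTB/GAPDH/POLR2A normalization) after 48 h chemical exposure of HepaRG cells, top concentration 100 uM, half-log steps, 0.5% DMSO vehicle, duplicates. Curves fitted bidirectionally against DMSO baseline.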

[20] = read-out: adenosine kinase (ADK) gene, ADK (gene 132); assay: LTEA_HepaRG_ADK: Life Technologies and Expression Analysis (LTEA) Assay for adenosine kinase (ADK) gene using HepaRG (AID 2283471)
Method in brief: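 Read-out is ADK transcript level measured by qRT-PCR and normalised to three housekeeping genes. Cells are human HepaRG, dosed for 48 h at up to 100 uM in 0.5% DMSO. Gain or loss of signal is fitted against DMSO controls.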

Measured: AC50

Broad substrate specificity ATP-binding cassette transporter ABCG2 (Homo sapiens), sequence (Q9UNQ0 whole entry, looked up): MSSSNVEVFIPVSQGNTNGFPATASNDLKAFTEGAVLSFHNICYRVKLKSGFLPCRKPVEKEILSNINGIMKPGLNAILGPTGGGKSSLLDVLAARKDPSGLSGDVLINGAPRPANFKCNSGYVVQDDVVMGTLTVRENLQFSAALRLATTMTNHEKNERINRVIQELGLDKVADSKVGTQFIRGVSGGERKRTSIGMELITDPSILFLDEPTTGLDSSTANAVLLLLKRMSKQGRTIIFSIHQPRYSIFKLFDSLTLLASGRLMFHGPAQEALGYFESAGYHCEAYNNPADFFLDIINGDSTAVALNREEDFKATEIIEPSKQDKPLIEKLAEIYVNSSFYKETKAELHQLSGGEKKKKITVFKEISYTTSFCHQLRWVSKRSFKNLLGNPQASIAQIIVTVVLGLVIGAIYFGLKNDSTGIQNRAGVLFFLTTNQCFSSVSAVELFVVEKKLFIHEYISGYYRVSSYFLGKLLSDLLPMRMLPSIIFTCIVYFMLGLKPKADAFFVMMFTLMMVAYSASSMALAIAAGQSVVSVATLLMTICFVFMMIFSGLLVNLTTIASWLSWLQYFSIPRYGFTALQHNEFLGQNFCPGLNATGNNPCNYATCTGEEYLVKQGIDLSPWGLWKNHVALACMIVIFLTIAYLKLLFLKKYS
Apoptosis regulator Bcl-2 (Homo sapiens), sequence (P10415 whole entry, looked up): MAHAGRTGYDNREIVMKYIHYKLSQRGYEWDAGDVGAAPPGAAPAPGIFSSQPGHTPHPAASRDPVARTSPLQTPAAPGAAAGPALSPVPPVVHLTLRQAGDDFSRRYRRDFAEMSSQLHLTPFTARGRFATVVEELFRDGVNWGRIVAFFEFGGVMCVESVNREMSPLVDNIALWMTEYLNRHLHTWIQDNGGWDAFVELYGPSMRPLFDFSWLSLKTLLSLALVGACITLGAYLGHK
Caspase-3 (Homo sapiens), sequence (P42574 whole entry, looked up): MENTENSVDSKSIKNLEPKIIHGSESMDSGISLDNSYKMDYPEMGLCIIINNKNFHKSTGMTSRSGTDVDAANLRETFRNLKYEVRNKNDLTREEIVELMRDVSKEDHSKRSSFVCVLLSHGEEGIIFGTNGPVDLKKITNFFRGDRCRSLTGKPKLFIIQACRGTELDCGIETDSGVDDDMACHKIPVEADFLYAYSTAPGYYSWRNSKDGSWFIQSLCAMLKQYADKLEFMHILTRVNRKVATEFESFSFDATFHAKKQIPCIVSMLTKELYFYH

c1ccc2c(c1)Nc1ccccc1S2
active: [3] 85.3 µM
not listed: [20]
inactive: all other assays above

[N-]=[N+]=[N-]
active: [4] 69.3 µM | [7] 34.4 µM | [8] 73.4 µM | [13] 77.9 µM | [14] 80.6 µM | [15] 50 µM | [16] 76.8 µM
not listed: [1]
inactive: all other assays above

CCOP(=S)(Oc1ccc([N+](=O)[O-])cc1)c1ccccc1 (configuration not stated)
active: [2] 4.56 µM | [6] 24 µM | [7] 12.7 µM | [10] 50 µM | [13] 29.4 µM
not listed: [1] | [20]
inactive: all other assays above

CCCCN(CCCC)N=O
not listed: [1] | [20]
inactive: all other assays above

CCNc1nc(Cl)nc(NC(C)(C)C)n1
active: [2] 7.02 µM | [6] 4.01 µM | [10] 9.92 µM
not listed: [1] | [20]
inactive: all other assays above
